The structures appear in SMILES notation. Where two headings read alike, the source gives them in different places.

Consider six compounds from publication PMC11062922 (Nature Chemical Biology, 2023).

What all share (design): species or system human, MV4-11 + K-562 + COLO205 + SK-N-BE2 + OVCAR-8
For test [1], the system named is ADCK3. The following applies: read-out: apparent Kd, n = 1.
For test [2], the system named is BTK. The conditions noted are these: read-out: apparent Kd; compound concentrations: 100 nM and 1000 nM (sheet 'Samples'), CATDS: 0.33731493843611998; n = 1.
Test [3] has as its system JAK2. The conditions noted are these: read-out: apparent Kd; compound concentrations:100 nM and 1000 nM (sheet 'Samples'); n = 1.
Test [4] deals with PIK3C3. The conditions noted are these: read-out: apparent Kd; compound concentrations:100 nM and 1000 nM (sheet 'Samples'); n = 1.
Test [5] deals with TEC. The conditions noted are these: read-out: apparent Kd; compound concentrations:100 nM and 1000 nM (sheet 'Samples'); n = 1.
For test [6], the system named is ZAK. The conditions noted are these: read-out: apparent Kd; compound concentrations:100 nM and 1000 nM (sheet 'Samples'); n = 1.
Test [7] has as its system CLK1. The following applies: read-out: apparent Kd; compound concentrations:100 nM and 1000 nM (sheet 'Samples'); n = 1.
Test [8] has as its system CLK2. The conditions noted are these: read-out: apparent Kd; compound concentrations:100 nM and 1000 nM (sheet 'Samples'); n = 1.
For test [9], the system named is CLK4. The following applies: read-out: apparent Kd; compound concentrations:100 nM and 1000 nM (sheet 'Samples'); n = 1.
Test [10] concerns FER. The following applies: read-out: apparent Kd; compound concentrations:100 nM and 1000 nM (sheet 'Samples'); n = 1.
The subject of test [11] is IGF1R. The conditions noted are these: read-out: apparent Kd; compound concentrations:100 nM and 1000 nM (sheet 'Samples'); n = 1.
In test [12] the test system is INSR. The conditions noted are these: read-out: apparent Kd; compound concentrations:100 nM and 1000 nM (sheet 'Samples'); n = 1.
Test [13] deals with PIK3CA. The following applies: read-out: apparent Kd; compound concentrations:100 nM and 1000 nM (sheet 'Samples'); n = 1.
Test [14] deals with PLK1. The conditions noted are these: read-out: apparent Kd; compound concentrations:100 nM and 1000 nM (sheet 'Samples'); n = 1.
In test [15] the test system is AKT3. The conditions noted are these: read-out: apparent Kd; compound concentrations: 100 nM and 1000 nM (sheet 'Samples'), CATDS: 0.239087060290751; n = 1.
Test [16] deals with PIK3CB. The conditions noted are these: read-out: apparent Kd; compound concentrations: 100 nM and 1000 nM (sheet 'Samples'), CATDS: 0.78583542489200198; n = 1.
Test [17] relates to AKT1. The following applies: read-out: apparent Kd, compound concentrations: 100 nM and 1000 nM (sheet 'Samples'), n = 1.
Test [18] has as its system ADRBK1. The conditions noted are these: read-out: apparent Kd; compound concentrations: 100 nM and 1000 nM (sheet 'Samples'), CATDS: 0.14381840818805; n = 1.
In test [19] the test system is AKT2. The conditions noted are these: read-out: apparent Kd; compound concentrations: 100 nM and 1000 nM (sheet 'Samples'), CATDS: 4.5438239597783502E-2; n = 1.
Test [20] concerns CAMK4. The conditions noted are these: read-out: apparent Kd; compound concentrations: 100 nM and 1000 nM (sheet 'Samples'), CATDS: 3.6966464107036197E-2; n = 1.
Test [21] deals with CSNK1A1. The conditions noted are these: read-out: apparent Kd; compound concentrations: 100 nM and 1000 nM (sheet 'Samples'), CATDS: 3.77728763052241E-2; n = 1.
Test [22] deals with EPHA7. The conditions noted are these: read-out: apparent Kd; compound concentrations: 100 nM and 1000 nM (sheet 'Samples'), CATDS: 3.8645316072732999E-2; n = 1.
For test [23], the system named is ILK. The following applies: read-out: apparent Kd; compound concentrations: 100 nM and 1000 nM (sheet 'Samples'), CATDS: 0.14244785973502599; n = 1.
In test [24] the test system is MAP2K1. The conditions noted are these: read-out: apparent Kd; compound concentrations: 100 nM and 1000 nM (sheet 'Samples'), CATDS: 0.14670729977766001; n = 1.
The test system of test [25] is MAP2K2. The following applies: read-out: apparent Kd; compound concentrations: 100 nM and 1000 nM (sheet 'Samples'), CATDS: 4.5160118472274198E-2; n = 1.
The test system of test [26] is MAP2K4. The following applies: read-out: apparent Kd; compound concentrations: 100 nM and 1000 nM (sheet 'Samples'), CATDS: 0.186744219541462; n = 1.
The subject of test [27] is MCM5. The following applies: read-out: apparent Kd; compound concentrations: 100 nM and 1000 nM (sheet 'Samples'), CATDS: 3.88707631057994E-2; n = 1.
In test [28] the test system is MYLK3. The following applies: read-out: apparent Kd; compound concentrations: 100 nM and 1000 nM (sheet 'Samples'), CATDS: 3.9755051907905598E-2; n = 1.
The test system of test [29] is NNT. The conditions noted are these: read-out: apparent Kd; compound concentrations: 100 nM and 1000 nM (sheet 'Samples'), CATDS: 5.0059398656859502E-2; n = 1.
For test [30], the system named is NQO1. The conditions noted are these: read-out: apparent Kd; compound concentrations: 100 nM and 1000 nM (sheet 'Samples'), CATDS: 4.7880082762824801E-2; n = 1.
Test [31] relates to PRKCI. The conditions noted are these: read-out: apparent Kd; compound concentrations: 100 nM and 1000 nM (sheet 'Samples'), CATDS: 3.7397105483333901E-2; n = 1.
Test [32] deals with PYGL. The following applies: read-out: apparent Kd; compound concentrations: 100 nM and 1000 nM (sheet 'Samples'), CATDS: 3.7417156320033999E-2; n = 1.
The test system of test [33] is RIOK2. The conditions noted are these: read-out: apparent Kd; compound concentrations: 100 nM and 1000 nM (sheet 'Samples'), CATDS: 4.6117723123063198E-2; n = 1.
Test [34] deals with STK11. The conditions noted are these: read-out: apparent Kd; compound concentrations: 100 nM and 1000 nM (sheet 'Samples'), CATDS: 4.1841672980442002E-2; n = 1.
The test system of test [35] is STK26. The following applies: read-out: apparent Kd; compound concentrations: 100 nM and 1000 nM (sheet 'Samples'), CATDS: 3.6848584126752397E-2; n = 1.
In test [36] the test system is TP53RK. The following applies: read-out: apparent Kd; compound concentrations: 100 nM and 1000 nM (sheet 'Samples'), CATDS: 4.1477973818590801E-2; n = 1.
Test [37] deals with VDAC3. The following applies: read-out: apparent Kd; compound concentrations: 100 nM and 1000 nM (sheet 'Samples'), CATDS: 3.7908226064931903E-2; n = 1.
[38] abbreviates: compound concentrations:100 nM and 1000 nM (sheet 'Samples').

Consider `C=CC(=O)Nc1cc(-n2c(=O)ccc3cnc4ccc(-c5ccc(NS(C)(=O)=O)cc5)cc4c32)ccc1C` [BMX-IN-1], for which the potency estimated from few doses in test [1] (setting [38]) was 1.16 µM; in [2], 0.186 µM; in test [3], 0.466 µM; in [4], 1.53 µM; in test [5] it was 0.54 µM; in test [6] it was 0.782 µM.

In the case of `CNC(=O)c1c(F)cccc1Nc1nc(Nc2cc3c(cc2OC)CCN3C(=O)CN(C)C)nc2[nH]ccc12` [GSK1838705], the potency estimated from few doses in [1] (setting [38]) was 1.34 µM; in [7], 0.376 µM; in [8], 0.6 µM; in [9], 0.137 µM; in [10], 0.133 µM; in test [11], 1.13 µM. Moreover, the figures for the potency estimated from few doses in [12], in test [13] and in test [14] were 0.759 µM, 0.176 µM and 2.35 µM, respectively.

With `FC(F)(F)c1ccc(/C=C/c2cncnc2Nc2ccc3[nH]c(Cc4ccccc4)nc3c2)cc1` [GW709199X], the potency estimated from few doses in test [1] (compound concentrations: 100 nM and 1000 nM (sheet 'Samples'), CATDS: 1) is 0.456 µM.

With `Cc1c(Cn2ccn3c(=O)nc(N4CCOCC4)cc23)cccc1C(F)(F)F` [GSK2336394A], the potency estimated from few doses in test [1] (compound concentrations: 100 nM and 1000 nM (sheet 'Samples'), CATDS: 0.28209603435573799) was 0.575 µM; in test [15] it was 1.03 µM; in [16], 0.0542 µM.

As for `FC(F)(F)c1ccc(-c2nn3ncccc3c2-c2ccnc(Nc3ccc(Cl)c(C(F)(F)F)c3)n2)cc1` [GW829350X], the potency estimated from few doses in test [1] (compound concentrations: 100 nM and 1000 nM (sheet 'Samples'), CATDS: 0.67916876553854699) was 0.727 µM; in [17] (CATDS: 0.39563035574495098) it was 2.35 µM.

`COc1cc2ncn(-c3cc(OCc4ccccc4C(F)(F)F)c(C(C)=O)s3)c2cc1OC` [GSK1030059A]: the potency estimated from few doses was 0.132 µM in test [18]; 1.3 µM in test [17] (CATDS: 4.3697981842120898E-2); 1.18 µM in test [19]; 2.08 µM in test [20]; 1.95 µM in test [21]; 1.82 µM in [22]. Also, the potency estimated from few doses in test [23] is 0.134 µM; in test [24] it was 0.128 µM; in test [25], 1.19 µM; in test [26], 0.0895 µM; in [27] it was 1.79 µM; in test [28], 1.67 µM. Besides, the potency estimated from few doses in test [29] was 0.933 µM; in test [30], 1.04 µM; in test [31] it was 2.01 µM; in test [32], 2 µM; in test [33], 1.13 µM; in test [34], 1.45 µM. Besides, the potency estimated from few doses in test [35] is 2.1 µM; in test [36], 1.49 µM; in test [37] it was 1.93 µM.
